Ten molecules from PubChem BioAssay (NCI) can be followed below.

The panel holds about 79,000 compounds, 15% with a hit somewhere; the sample as a whole holds those more often. A number with no mark means an inactive call. Calls of active or inactive are those of the source. Cut-off read from the data, not from the text of the source: active = growth inhibition above about 70%; inactive = the rest.

Assay [1] can be described thus: NCI Yeast Anticancer Drug Screen. Data for the rad50 strain (AID 155).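 Note: 0% = growth of vehicle-only cultures of the same strain.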 Particulars: S. cerevisiae rad50 strain growth inhibition, stronger effect = higher value. In short, it runs like this:
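DNA repair mutant yeast, compound exposure, growth read-out; inhibition is taken relative to vehicle.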

Assay [2] can be described thus: NCI Yeast Anticancer Drug Screen. Data for the mec2-1 strain (AID 157). The following applies: S. cerevisiae mec2-1 strain, stronger effect = higher value. In short, it runs like this: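 Mutant yeast (mec2-1) grown with compound; growth inhibition relative to vehicle control reported.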
Assay [3] can be described thus: NCI Yeast Anticancer Drug Screen. Data for the sgs1 mgt1 strain (AID 161).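 Note: 0% = growth of cultures given vehicle only.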 Particulars: S. cerevisiae sgs1 mgt1 strain, stronger effect = higher value. The method, boiled down: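 Percent growth inhibition was derived by comparing compound-exposed mutant yeast with vehicle-exposed cultures. The strain carries alterations in DNA damage repair.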
Assay [4] in a line: NCI Yeast Anticancer Drug Screen. Data for the cln2 rad14 strain (AID 165).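 Note: 0% = growth equal to vehicle treated cultures.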 The following applies: S. cerevisiae cln2 rad14 strain, stronger effect = higher value. In short, it runs like this:
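Readout is yeast growth inhibition versus vehicle-treated controls, using a strain with cln2 and rad14 alterations exposed to compound.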

A short description of assay [5]: NCI Yeast Anticancer Drug Screen. Data for the bub3 strain (AID 167). The following applies: S. cerevisiae bub3 mutant strain, stronger effect = higher value. In short, it runs like this:
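In this screen, a yeast mutant lacking normal mitotic checkpoint function is challenged with compound. Relative growth versus vehicle gives the inhibition value.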

A short description of assay [6]: NCI Yeast Anticancer Drug Screen. Data for the mlh1 rad18 strain (AID 175). The following applies: S. cerevisiae mlh1 rad18 strain growth inhibition, stronger effect = higher value. In short, it runs like this:
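Genetically defined yeast (DNA repair-deficient) exposed to compounds; growth inhibition determined relative to vehicle.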

Setting [7] is: at 5.0 µM (retest, dose inferred, filed as 0.5).
[8] abbreviates: at 50.0 µM (retest, dose inferred, filed as 5.0).

Regarding `CC(C)NC(=O)OCCN=C1c2ccccc2CCc2ccccc21`, the growth inhibition is -17% in assay [1] (setting [7]); 95% (active) in assay [1] (setting [8]); 76.4% (active) in assay [1] (at 50.0 µM); -32% in assay [2] (setting [7]); 96% (active) in assay [2] (setting [8]); 78.8% (active) in assay [2] (at 50.0 µM). For the same molecule, the growth inhibition was -46% in assay [3] (setting [7]); 89% (active) in assay [3] (setting [8]); 77.5% (active) in assay [3] (at 50.0 µM); -26% in assay [4] (setting [7]); 60% in assay [4] (setting [8]); 61.5% in assay [4] (at 50.0 µM). In addition, the growth inhibition in assay [5] (setting [7]) was -62%; in assay [5] (setting [8]) it was 97% (active); in assay [5] (at 50.0 µM) it was 81.5% (active); in assay [6] (setting [7]), -11%; in assay [6] (setting [8]), 95% (active); in assay [6] (at 50.0 µM) it was 68.8%.
With `C[C@H]1CC[C@@H]2[C@@H](C)[C@H]3[C@H](C[C@H]4[C@@H]5CC=C6C[C@@H](O)CC[C@]6(C)[C@H]5C[C@H](O)[C@]34C)N2C1`, the growth inhibition in assay [1] (setting [7]) is -6%; in assay [1] (setting [8]), 8%; in assay [1] (at 50.0 µM), -17.8%; in assay [2] (setting [7]), 19%; in assay [2] (setting [8]) it was -7%; in assay [2] (at 50.0 µM), -45.2%. Also, the growth inhibition was -3% in assay [3] (setting [7]); 0% in assay [3] (setting [8]); -7.65% in assay [3] (at 50.0 µM); 16% in assay [4] (setting [7]); -2% in assay [4] (setting [8]); 38.9% in assay [4] (at 50.0 µM). Further, the growth inhibition in assay [5] (setting [7]) was 1%; in assay [5] (setting [8]), -6%; in assay [5] (at 50.0 µM) it was -47.1%; in assay [6] (setting [7]), 1%; in assay [6] (setting [8]) it was 7%; in assay [6] (at 50.0 µM), 3%.
Consider `CCCCCCCCCCCCCCCC[N+](C)(C)CC(=O)O`, for which the growth inhibition was 6% in assay [1] (setting [7]); 92% (active) in assay [1] (setting [8]); -12.2% in assay [1] (at 50.0 µM); 7% in assay [2] (setting [7]); 98% (active) in assay [2] (setting [8]); 1.2% in assay [2] (at 50.0 µM). In addition, the growth inhibition in assay [3] (setting [7]) was 19%; in assay [3] (setting [8]), 97% (active); in assay [3] (at 50.0 µM), -1.4%; in assay [4] (setting [7]) it was 2%; in assay [4] (setting [8]), 94% (active); in assay [4] (at 50.0 µM), 88.4% (active). Besides, the growth inhibition is 0% in assay [5] (setting [7]); 96% (active) in assay [5] (setting [8]); 99% (active) in assay [5] (at 50.0 µM); 5% in assay [6] (setting [7]); 97% (active) in assay [6] (setting [8]); 7.85% in assay [6] (at 50.0 µM).
For the molecule `CCOC(=O)C(=O)N1C(C)=C(C(=O)OCC)CC(C(=O)OCC)=C1C`, the growth inhibition was 35% in assay [1] (setting [7]); 44% in assay [1] (setting [8]); -24.6% in assay [1] (at 50.0 µM); 18% in assay [2] (setting [7]); 19% in assay [2] (setting [8]); -26.2% in assay [2] (at 50.0 µM). The growth inhibition was 30% in assay [3] (setting [7]); 32% in assay [3] (setting [8]); -17.8% in assay [3] (at 50.0 µM); 29% in assay [4] (setting [7]); 18% in assay [4] (setting [8]); -34% in assay [4] (at 50.0 µM). Moreover, the growth inhibition in assay [5] (setting [7]) was 27%; in assay [5] (setting [8]), 25%; in assay [5] (at 50.0 µM), -8.45%; in assay [6] (setting [7]) it was 32%; in assay [6] (setting [8]) it was 31%; in assay [6] (at 50.0 µM) it was -44.1%.
As to `N#CC(C(=O)C(N)=O)c1ccc(Cl)cc1Cl` (stereo not given), the growth inhibition in assay [1] (setting [7]) was 0%; in assay [1] (setting [8]), -2%; in assay [1] (at 50.0 µM) it was 82.2% (active); in assay [2] (setting [7]) it was 1%; in assay [2] (setting [8]), 6%; in assay [2] (at 50.0 µM), 99.6% (active). Besides, the growth inhibition in assay [3] (setting [7]) was 1%; in assay [3] (setting [8]) it was 0%; in assay [3] (at 50.0 µM), 99.6% (active); in assay [4] (setting [7]) it was -4%; in assay [4] (setting [8]) it was 8%; in assay [4] (at 50.0 µM), 91.3% (active). The growth inhibition in assay [5] (setting [7]) is -1%; in assay [5] (setting [8]), 21%; in assay [5] (at 50.0 µM), 96.6% (active); in assay [6] (setting [7]), -3%; in assay [6] (setting [8]), 2%; in assay [6] (at 50.0 µM) it was 99.2% (active).
Turning to `C1=NC(N(Cc2ccccc2)Cc2ccccc2)N(Cc2ccccc2)N1` (stereo not given), the growth inhibition in assay [1] (setting [7]) is 26%; in assay [1] (setting [8]), 95% (active); in assay [1] (at 50.0 µM) it was 92.4% (active); in assay [2] (setting [7]) it was -1%; in assay [2] (setting [8]), 95% (active); in assay [2] (at 50.0 µM), 93.6% (active). Further, the growth inhibition is 14% in assay [3] (setting [7]); 94% (active) in assay [3] (setting [8]); 92.1% (active) in assay [3] (at 50.0 µM); -1% in assay [4] (setting [7]); 95% (active) in assay [4] (setting [8]); 89.8% (active) in assay [4] (at 50.0 µM). Moreover, the growth inhibition in assay [5] (setting [7]) is -14%; in assay [5] (setting [8]) it was 96% (active); in assay [5] (at 50.0 µM) it was 92.2% (active); in assay [6] (setting [7]), -19%; in assay [6] (setting [8]), 96% (active); in assay [6] (at 50.0 µM), 88.8% (active).
On to `CCC/C(C)=N/NC(=S)SC`, for which the growth inhibition was 70% (active) in assay [1] (setting [7]); 95% (active) in assay [1] (setting [8]); 96.8% (active) in assay [1] (at 50.0 µM); 38% in assay [2] (setting [7]); 95% (active) in assay [2] (setting [8]); 90.5% (active) in assay [2] (at 50.0 µM). For the same molecule, the growth inhibition in assay [3] (setting [7]) is 27%; in assay [3] (setting [8]) it was 96% (active); in assay [3] (at 50.0 µM), 94.2% (active); in assay [4] (setting [7]), 6%; in assay [4] (setting [8]), 84% (active); in assay [4] (at 50.0 µM), 77.5% (active). The growth inhibition is 65% in assay [5] (setting [7]); 94% (active) in assay [5] (setting [8]); 96.7% (active) in assay [5] (at 50.0 µM); 72% (active) in assay [6] (setting [7]); 95% (active) in assay [6] (setting [8]); 96.3% (active) in assay [6] (at 50.0 µM).
In the case of `CCn1c2nc(=O)n(C)c(=O)c-2[n+]([O-])c2cc(C)ccc21`, the growth inhibition in assay [1] (setting [7]) was 16%; in assay [1] (setting [8]), 70% (active); in assay [1] (at 50.0 µM), 70.5% (active); in assay [2] (setting [7]) it was 8%; in assay [2] (setting [8]) it was 33%; in assay [2] (at 50.0 µM), 26.4%. Moreover, the growth inhibition in assay [3] (setting [7]) is 4%; in assay [3] (setting [8]), 27%; in assay [3] (at 50.0 µM) it was 44.5%; in assay [4] (setting [7]) it was -2%; in assay [4] (setting [8]), 7%; in assay [4] (at 50.0 µM) it was 25.1%. For the same molecule, the growth inhibition in assay [5] (setting [7]) is -1%; in assay [5] (setting [8]), 13%; in assay [5] (at 50.0 µM) it was 14.9%; in assay [6] (setting [7]) it was 0%; in assay [6] (setting [8]), 49%; in assay [6] (at 50.0 µM) it was 10.8%.
For `O=C1CN(Cc2ccc(Cl)cc2)CC(=O)N2Cc3ccccc3CN12`, the growth inhibition was 4% in assay [1] (setting [7]); -3% in assay [1] (setting [8]); -16.2% in assay [1] (at 50.0 µM); -4% in assay [2] (setting [7]); -6% in assay [2] (setting [8]); -13.8% in assay [2] (at 50.0 µM). In addition, the growth inhibition in assay [3] (setting [7]) is 4%; in assay [3] (setting [8]) it was -13%; in assay [3] (at 50.0 µM), -13.2%; in assay [4] (setting [7]), -2%; in assay [4] (setting [8]), 1%; in assay [4] (at 50.0 µM), 5.1%. Besides, the growth inhibition is 6% in assay [5] (setting [7]); 6% in assay [5] (setting [8]); 64.2% in assay [5] (at 50.0 µM); -4% in assay [6] (setting [7]); -3% in assay [6] (setting [8]); -11% in assay [6] (at 50.0 µM).
Consider `CCCCCCCCCCOC(=O)c1cccnc1`, for which the growth inhibition was 5% in assay [1] (setting [7]); 86% (active) in assay [1] (setting [8]); -5.45% in assay [1] (at 50.0 µM); 0% in assay [2] (setting [7]); 52% in assay [2] (setting [8]); 39.3% in assay [2] (at 50.0 µM). For the same molecule, the growth inhibition was 7% in assay [3] (setting [7]); 74% (active) in assay [3] (setting [8]); 30.6% in assay [3] (at 50.0 µM); 3% in assay [4] (setting [7]); 34% in assay [4] (setting [8]); -1.4% in assay [4] (at 50.0 µM). The growth inhibition in assay [5] (setting [7]) is 8%; in assay [5] (setting [8]), 91% (active); in assay [5] (at 50.0 µM), 78.2% (active); in assay [6] (setting [7]) it was 9%; in assay [6] (setting [8]), 87% (active); in assay [6] (at 50.0 µM), 80.5% (active).
